Holding throughout (conditions): mRNA level, 48 h; actives raise or lower the signal
Read-out in assay [1]: Bcl-2 (BAX) gene, BAX (gene 581)
In words: LTEA_HepaRG_BAX: Life Technologies and Expression Analysis (LTEA) Assay for Bcl-2 (BAX) gene using HepaRG (AID 2283470). Summed up:
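Human HepaRG cells treated in duplicate for 48 h across eight concentrations (max 100 uM, 0.5% DMSO); BAX expression measured by qRT-PCR.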

Read-out in assay [2]: adenosine kinase (ADK) gene, ADK (gene 132)
The assay can be described thus: LTEA_HepaRG_ADK: Life Technologies and Expression Analysis (LTEA) Assay for adenosine kinase (ADK) gene using HepaRG (AID 2283471). Summed up:
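HepaRG (human liver), 48 h chemical exposure, 8-pt half-log series, top 100 uM, 0.5% DMSO vehicle. Readout: ADK mRNA by qRT-PCR vs housekeeping genes; bidirectional curve fit relative to DMSO baseline.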

Read-out in assay [3]: Alpha-fetoprotein (AFP) gene, AFP (gene 174)
In words: LTEA_HepaRG_AFP: Life Technologies and Expression Analysis (LTEA) Assay for Alpha-fetoprotein (AFP) gene using HepaRG (AID 2283472). Put shortly:
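Measures AFP mRNA change in HepaRG after 48 h chemical exposure (8 half-log concentrations, highest 100 uM, 0.5% DMSO). Fold change relative to DMSO, fitted in both directions.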

Read-out in the next assay: BCL2L11 (gene 10018)
In words: LTEA_HepaRG_BCL2L11: Life Technologies and Expression Analysis (LTEA) Assay for Bcl-2 (BCL2L11) gene using HepaRG (AID 2283473). Summed up:
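HepaRG, 48 h exposure, 8-pt half-log series from 100 uM in 0.5% DMSO, duplicates; qRT-PCR (Fluidigm TaqMan) for BCL2L11, housekeeping-normalized; bidirectional curve fit relative to DMSO baseline.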

Read-out in assay [4]: Apolipoprotein A-V (APOA5) gene, APOA5 (gene 116519)
In words: LTEA_HepaRG_APOA5: Life Technologies and Expression Analysis (LTEA) Assay for Apolipoprotein A-V (APOA5) gene using HepaRG (AID 2283474). Put shortly: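 HepaRG, 48 h chemical exposure in serum-free induction medium, 8-pt half-log series (top 100 uM), 0.5% DMSO vehicle, duplicates. Readout: APOA5 mRNA by qRT-PCR, housekeeping-normalized; bidirectional fit vs DMSO baseline.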

Read-out in assay [5]: Apoptosis regulator Bcl-2 (Homo sapiens) (UniProt P10415)
In words: LTEA_HepaRG_BCL2: Life Technologies and Expression Analysis (LTEA) Assay for Bcl-2 gene using HepaRG (AID 2283475). Put shortly: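 Each chemical was tested in duplicate on HepaRG cultures held in serum-free induction medium for 48 h, highest concentration 100 uM with half-log dilutions. Transcript levels came from multiplexed qRT-PCR, normalised to housekeeping genes; activity was scored in either direction relative to DMSO.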

Read-out in assay [6]: Bcl-2 (BID) gene, BID (gene 637)
In words: LTEA_HepaRG_BID: Life Technologies and Expression Analysis (LTEA) Assay for Bcl-2 (BID) gene using HepaRG (AID 2283476). Summed up:
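Assay used HepaRG hepatic cells treated 48 h in serum-free medium with half-log dilutions from 100 uM. Endpoint: BID mRNA, qRT-PCR, normalized to ACTB/GAPDH/POLR2A.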

Read-out in another assay: Caspase-3 (Homo sapiens) (UniProt P42574)
The assay can be described thus: LTEA_HepaRG_CASP3: Life Technologies and Expression Analysis (LTEA) Assay for cysteine-aspartic acid protease (CASP3) using HepaRG (AID 2283477). Put shortly:
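HepaRG, 48 h exposure, 8 conc. (top 100 uM, half-log steps, duplicate), 0.5% DMSO vehicle; qRT-PCR of CASP3 transcript, housekeeping-normalised (ACTB/GAPDH/POLR2A); bidirectional curve fit vs DMSO baseline.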

Read-out in assay [7]: Cytochrome P450 (CYP24A1), CYP24A1 (gene 1591)
The assay can be described thus: LTEA_HepaRG_CYP24A1: Life Technologies and Expression Analysis (LTEA) Assay for Cytochrome P450 (CYP24A1) using HepaRG (AID 2283478). Summed up: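 qRT-PCR read-out: CYP24A1 transcript levels normalized to three housekeeping genes, bidirectional curve fits against 0.5% DMSO baseline. Human HepaRG cells treated 48 h with chemicals at eight concentrations from 100 uM in half-log steps.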

Read-out in assay [8]: Cytochrome P450 (CYP1A2), CYP1A2 (gene 1544)
In words: LTEA_HepaRG_CYP1A2: Life Technologies and Expression Analysis (LTEA) Assay for Cytochrome P450 (CYP1A2) using HepaRG (AID 2283479). Summed up: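 HepaRG, 48 h exposure, top 100 uM, half-log 8-pt, 0.5% DMSO vehicle, duplicates. Readout: TaqMan qRT-PCR of CYP1A2 mRNA, housekeeping-normalized (ACTB/GAPDH/POLR2A). Gain/loss fit relative to DMSO baseline.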

Read-out in assay [9]: cysteine-aspartic acid protease (CASP8), CASP8 (gene 841)
In words: LTEA_HepaRG_CASP8: Life Technologies and Expression Analysis (LTEA) Assay for cysteine-aspartic acid protease (CASP8) using HepaRG (AID 2283480). Summed up:
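CASP8 transcript measured by TaqMan qRT-PCR with ACTB/GAPDH/POLR2A normalization, after 48 h chemical exposure of HepaRG cells in serum-free induction medium. Eight concentrations, top 100 uM, half-log steps, 0.5% DMSO vehicle; fits in both directions versus DMSO.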

Read-out in assay [10]: Cytochrome P450 (CYP2B6), CYP2B6 (gene 1555)
The assay can be described thus: LTEA_HepaRG_CYP2B6: Life Technologies and Expression Analysis (LTEA) Assay for Cytochrome P450 (CYP2B6) using HepaRG (AID 2283481). Summed up: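 Read-out is CYP2B6 mRNA by TaqMan qRT-PCR, normalized to three housekeeping genes and fitted bidirectionally against 0.5% DMSO baseline. Human HepaRG cells received test chemicals for 48 h, top concentration 100 uM, half-log dilutions.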

Read-out in assay [11]: Cytochrome P450 2C19 (Homo sapiens) (UniProt P33261)
The assay can be described thus: LTEA_HepaRG_CYP2C19: Life Technologies and Expression Analysis (LTEA) Assay for CYP2C19 using HepaRG (AID 2283482). Put shortly: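 HepaRG, 48 h chemical exposure, 8-pt half-log series from 100 uM in 0.5% DMSO, duplicates. Readout: CYP2C19 mRNA by TaqMan qRT-PCR, housekeeping-normalized. Bidirectional fit vs DMSO baseline; phenobarbital 1mM as induction control.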

Read-out in another assay: CYP2C8 (gene 1558)
The assay can be described thus: LTEA_HepaRG_CYP2C8: Life Technologies and Expression Analysis (LTEA) Assay for CYP2C8 using HepaRG (AID 2283483). Summed up: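 CYP2C8 expression measured by TaqMan qRT-PCR and normalized to three housekeeping genes. HepaRG cultures were treated for 48 h with an eight-point half-log series topping at 100 uM, vehicle 0.5% DMSO, duplicates; fitted both directions against DMSO.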

Read-out in a further assay: CYP2C9 (gene 1559)
The assay can be described thus: LTEA_HepaRG_CYP2C9: Life Technologies and Expression Analysis (LTEA) Assay for CYP2C9 using HepaRG (AID 2283484). Summed up: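 CYP2C9 transcript level, quantified by TaqMan qRT-PCR against three housekeeping genes, was fitted bidirectionally relative to 0.5% DMSO. HepaRG cultures were treated 48 h, in duplicate, at eight half-log concentrations topping at 100 uM.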

Read-out in the next assay: CYP2E1 (gene 1571)
The assay can be described thus: LTEA_HepaRG_CYP2E1: Life Technologies and Expression Analysis (LTEA) Assay for CYP2E1 using HepaRG (AID 2283485). Put shortly:
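Assay uses 48 h exposure of HepaRG hepatic cells, eight concentrations to 100 uM. Expression of CYP2E1 is quantified by TaqMan qRT-PCR with ACTB, GAPDH and POLR2A normalization; curves fitted in both directions relative to vehicle.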

Read-out in assay [12]: Cytochrome P450 3A4 (Homo sapiens) (UniProt P08684)
The assay can be described thus: LTEA_HepaRG_CYP3A4: Life Technologies and Expression Analysis (LTEA) Assay for CYP3A4 using HepaRG (AID 2283487). Summed up: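 CYP3A4 transcript measured by TaqMan qRT-PCR and normalized to three housekeeping genes after 48 h chemical exposure of human HepaRG cells. Top concentration 100 uM, half-log steps, 0.5% DMSO vehicle; gain or loss fitted against DMSO baseline.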

Read-out in assay [13]: Pro-epidermal growth factor (Homo sapiens) (UniProt P01133)
The assay can be described thus: LTEA_HepaRG_EGF: Life Technologies and Expression Analysis (LTEA) Assay for Epidermal growth factor (EGF) using HepaRG (AID 2283489). Put shortly: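 qRT-PCR readout of EGF transcript after 48 h chemical exposure of HepaRG cells; eight concentrations from 100 uM down in half-log steps, duplicate wells, 0.5% DMSO vehicle. Bidirectional curve fitting against DMSO baseline.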

Read-out in another assay: CYP4A11 (gene 1579)
The assay can be described thus: LTEA_HepaRG_CYP4A11: Life Technologies and Expression Analysis (LTEA) Assay for CYP4A11 using HepaRG (AID 2283486). Summed up:
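CYP4A11 transcript levels were quantified by TaqMan qRT-PCR after HepaRG human liver cells were treated for 48 hours with test chemicals (top 100 uM, half-log dilutions, 0.5% DMSO). Gain or loss of signal was fitted relative to DMSO.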

Read-out in assay [14]: DNA damage-inducible transcript 3 (DDIT3), DDIT3 (gene 1649)
In words: LTEA_HepaRG_DDIT3: Life Technologies and Expression Analysis (LTEA) Assay for DNA damage-inducible transcript 3 (DDIT3) using HepaRG (AID 2283488). Put shortly:
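Eight-point concentration-response (100 uM highest, half-log dilutions) in HepaRG, 48 h, duplicate wells. Endpoint: qRT-PCR mRNA, normalized (ACTB, GAPDH, POLR2A), bidirectional fitting with DMSO as baseline.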

For orientation: AC50 means the midpoint of the concentration-response curve, whichever way the signal moves.

Calls of active or inactive are those of the source. How the source made its calls: active means hit-call score of the fitted dose curve at least 0.9, where 1 is the maximum; inactive means score below 0.9.

Chain of Cytochrome P450 3A4 (Homo sapiens) (P08684 whole entry, looked up): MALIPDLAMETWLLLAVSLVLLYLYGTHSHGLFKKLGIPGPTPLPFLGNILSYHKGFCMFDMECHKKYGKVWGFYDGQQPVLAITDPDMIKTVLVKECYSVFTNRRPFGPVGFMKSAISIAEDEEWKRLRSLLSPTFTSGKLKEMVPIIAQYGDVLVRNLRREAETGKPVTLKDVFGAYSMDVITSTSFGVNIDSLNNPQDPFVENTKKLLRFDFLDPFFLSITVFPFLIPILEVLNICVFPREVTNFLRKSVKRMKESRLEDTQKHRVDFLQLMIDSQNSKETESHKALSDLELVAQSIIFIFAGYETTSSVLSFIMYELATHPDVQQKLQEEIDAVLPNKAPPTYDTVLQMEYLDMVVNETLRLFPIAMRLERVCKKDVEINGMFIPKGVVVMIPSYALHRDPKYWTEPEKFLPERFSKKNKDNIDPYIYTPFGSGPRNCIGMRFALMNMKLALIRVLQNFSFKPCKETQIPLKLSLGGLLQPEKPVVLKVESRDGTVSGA
Chain of Apoptosis regulator Bcl-2 (Homo sapiens) (P10415 whole entry, looked up): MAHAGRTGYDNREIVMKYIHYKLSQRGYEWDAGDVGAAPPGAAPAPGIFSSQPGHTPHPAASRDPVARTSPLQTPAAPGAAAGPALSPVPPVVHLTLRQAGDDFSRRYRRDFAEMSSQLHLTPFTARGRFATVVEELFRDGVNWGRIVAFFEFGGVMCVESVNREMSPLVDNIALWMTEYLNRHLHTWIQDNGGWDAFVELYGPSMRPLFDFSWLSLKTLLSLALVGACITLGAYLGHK
Chain of Cytochrome P450 2C19 (Homo sapiens) (P33261 whole entry, looked up): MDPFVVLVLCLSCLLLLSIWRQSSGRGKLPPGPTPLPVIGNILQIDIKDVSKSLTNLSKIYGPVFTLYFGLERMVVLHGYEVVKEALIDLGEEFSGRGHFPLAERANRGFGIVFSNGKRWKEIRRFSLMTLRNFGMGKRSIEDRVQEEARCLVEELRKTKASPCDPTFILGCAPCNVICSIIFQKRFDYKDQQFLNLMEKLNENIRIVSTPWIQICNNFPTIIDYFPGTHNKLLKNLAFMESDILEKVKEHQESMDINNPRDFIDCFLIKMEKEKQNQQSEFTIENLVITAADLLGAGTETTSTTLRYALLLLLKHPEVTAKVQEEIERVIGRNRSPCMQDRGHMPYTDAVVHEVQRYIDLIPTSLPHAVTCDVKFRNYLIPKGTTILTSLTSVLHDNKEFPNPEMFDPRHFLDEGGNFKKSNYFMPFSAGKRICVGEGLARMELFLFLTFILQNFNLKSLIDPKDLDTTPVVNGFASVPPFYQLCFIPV
Chain of Caspase-3 (Homo sapiens) (P42574 whole entry, looked up): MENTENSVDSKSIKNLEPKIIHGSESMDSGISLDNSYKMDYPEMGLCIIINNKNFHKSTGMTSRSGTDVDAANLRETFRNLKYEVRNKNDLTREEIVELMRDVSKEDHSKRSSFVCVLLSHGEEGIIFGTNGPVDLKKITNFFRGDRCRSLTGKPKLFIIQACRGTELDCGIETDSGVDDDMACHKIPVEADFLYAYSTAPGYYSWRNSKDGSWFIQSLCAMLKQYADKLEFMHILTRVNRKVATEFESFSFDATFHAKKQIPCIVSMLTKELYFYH

For `CCCC[C@H]1CN(CC2CCOCC2)C(=O)OC12CCN(C1(C)CCN(C(=O)c3c(C)ncnc3C)CC1)CC2`, the call (in assay [1]; in assay [2]; in [3]; in the assay with BCL2L11 (gene 10018); in assay [4]; in assay [5]) was inactive. Besides, the call (in assay [6]; in the assay with Caspase-3 (Homo sapiens); in [7]; in assay [8]; in assay [9]; in [10]) was inactive. Also, the compound was classed as inactive (in assay [11]; with CYP2C8 (gene 1558); with CYP2C9 (gene 1559); with CYP2E1 (gene 1571); in [12]; in assay [13]).
`O=[Si]=O`: the call (in [1]; in assay [2]; in assay [3]; in the assay with BCL2L11 (gene 10018); in assay [4]; in assay [5]) was inactive. The outcome (in assay [6]; with Caspase-3 (Homo sapiens); in assay [7]; in assay [9]; in assay [11]; in the assay with CYP2C8 (gene 1558)) was inactive. Also, the outcome (with CYP2C9 (gene 1559); with CYP2E1 (gene 1571); with CYP4A11 (gene 1579); in assay [12]; in [14]) was inactive. In addition, the AC50 was 50 µM (active) in assay [8] and 0.099 µM (active) in assay [10].
For the compound `NCCOCCOCCN`, the result (in assay [1]; in assay [2]; in [3]; with BCL2L11 (gene 10018); in [4]; in assay [5]) was inactive. Moreover, the compound was called inactive (in assay [6]; in the assay with Caspase-3 (Homo sapiens); in [7]; in [8]; in assay [9]; in [10]). Moreover, the compound was classed as inactive (in assay [11]; with CYP2C8 (gene 1558); in the assay with CYP2C9 (gene 1559); with CYP2E1 (gene 1571); in the assay with CYP4A11 (gene 1579); in assay [12]). Moreover, the result in [14] and in assay [13] was inactive.
Turning to `NC(=Nc1ccccc1)Nc1ccccc1`, the compound was called inactive (in assay [1]; in [2]; with BCL2L11 (gene 10018); in assay [4]; in assay [5]; in assay [6]). The result (with Caspase-3 (Homo sapiens); in [7]; in assay [9]; in assay [10]; in assay [11]; with CYP2C8 (gene 1558)) was inactive. The outcome (with CYP2C9 (gene 1559); with CYP2E1 (gene 1571); with CYP4A11 (gene 1579); in assay [13]) was inactive. For the same compound, the AC50 in [3] is 70.9 µM (active); in assay [8] it was 50 µM (active); in assay [14], 27.6 µM (active).
Turning to `CCCCCCC(CCCCCCCCCCC(=O)OCC(COC(C)=O)OC(C)=O)OC(C)=O` (stereo not given), the outcome (in [1]; in assay [2]; in [3]; in the assay with BCL2L11 (gene 10018); in assay [4]; in assay [5]) was inactive. In addition, the call (in assay [6]; with Caspase-3 (Homo sapiens); in assay [7]; in [8]; in assay [9]; in assay [10]) was inactive. The compound was called inactive (in assay [11]; in the assay with CYP2C8 (gene 1558); with CYP2C9 (gene 1559); with CYP2E1 (gene 1571); with CYP4A11 (gene 1579); in assay [12]). The compound was called inactive in assay [13].
With `Nc1nc(=S)c2[nH]cnc2[nH]1`, the AC50 in assay [1] was 3.39 µM (active); in [3], 6.35 µM (active); in [4] it was 3.48 µM (active); in assay [8], 3.04 µM (active); in [10], 5.84 µM (active); in assay [11], 9.48 µM (active). Moreover, the AC50 with CYP2C8 (gene 1558) is 32.2 µM (active); in the assay with CYP2C9 (gene 1559), 7.91 µM (active); with CYP2E1 (gene 1571), 5.72 µM (active); in the assay with CYP4A11 (gene 1579), 6.3 µM (active); in [12] it was 27.6 µM (active); in assay [14], 8.69 µM (active). Moreover, the outcome (in assay [2]; with BCL2L11 (gene 10018); in assay [5]; in assay [6]; with Caspase-3 (Homo sapiens); in [7]) was inactive. For the same compound, the outcome in assay [9] and in assay [13] was inactive.

The record behind these values is PubChem BioAssay (EPA / NIEHS).
